# PubChem BioAssay (NCATS)
# Inconclusive results are not listed. Entries that show only a call come without a potency. The source made the active and inactive calls. Calls follow the shape of the dose curve; as a rule, active = well fitted curve in the direction sought with a large enough effect; inconclusive = small, poorly fitted or top-dose-only effect, or another doubt; inactive = no such curve, though single readings can be large; an effect the other way counts as inactive or inconclusive.
# Tests used:
# [1] = tested on: Zika virus NS2B-NS3 protease; test: Primary screen GU AMC qHTS for Zika virus inhibitors (AID 1347154); details: Zika NS2B-NS3 unlinked protease, AMC fluorogenic substrate; series mostly up to 54.1 µM; also: nearly all actives have a fitted effect of over 70% in size; also: potency is read from the fitted curve at half-maximal effect
# In short: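 Unlinked Zika NS2B hydrophilic domain–NS3 protease complex at 25 nM in 10 mM Tris-HCl pH 8.0, 0.01% Tween 20, with an AMC peptide substrate. Fluorescence change (340/450 nm) over 15 min at room temperature, normalized to controls, fitted to 4-parameter Hill.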
# [2] = Confirmatory screen GU Rhodamine qHTS for Zika virus inhibitors qHTS (AID 1347157); details: purified enzyme assay, Rhodamine110 substrate fluorescence, 15 min; series mostly up to 114 µM; also: nearly all actives have a fitted effect of over 70% in size; also: potency is read from the fitted curve at half-maximal effect
# In short: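 Compounds, tested up to 114 microM, were incubated for 15 minutes with 25 nM unlinked NS2B-NS3 protease at pH 8.0. Cleavage of 1.5 microM Rhodamine110 substrate was then followed by fluorescence for 15 minutes.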
# [3] = tested on: Zika virus NS2B-NS3 protease (unlinked complex); test: Primary screen GU Rhodamine qHTS for Zika virus inhibitors: Unlinked NS2B-NS3 protease assay (AID 1347159); details: Recombinant ZIKV NS2B-NS3 protease, Rhodamine110 substrate fluorescence; series mostly up to 107 µM; also: nearly all actives have a fitted effect of over 60% in size
# In short: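 Percent inhibition came from the 15-min rise in Rhodamine110 fluorescence (1.5 microM substrate, ~15% conversion), normalized to no-inhibitor and no-enzyme wells and Hill-fitted. Unlinked protease, 25 nM, pH 8.0 Tris buffer; compounds up to 114 microM, 15-min preincubation.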
smiles,measurement,setting,value
O=C(NCCc1c[nH]c2ccccc12)c1cccnc1,Potency,[1],inactive
Cc1ncc(CO)c(C=O)c1O,Potency,[1],14.4 µM (active)
Nc1ccc(S(=O)(=O)Nc2cnc3ccccc3n2)cc1,Potency,[1],inactive
FC(F)(F)C(F)(F)C(F)(F)C(F)(F)C(F)(F)C(F)(F)C(F)(F)C(F)(F)Br,Potency,[1],inactive
CC[N+](C)(CC)CCOC(=O)C(O)(c1ccccc1)C1CCCCC1 (stereo unspecified),Potency,[1],inactive
CNCCCCOc1ccccc1Cc1ccccc1,Potency,[1],inactive
NCCNC(=O)c1ccc(Cl)cn1,Potency,[1],inactive
CC[C@H](c1ccc(O)cc1)[C@@H](CC)c1ccc(O)cc1,Potency,[1],inactive
C#C[C@]1(O)CC[C@H]2[C@@H]3CCc4cc(OC)ccc4[C@H]3CC[C@@]21C,Potency,[1],inactive
CC(C)[N+](C)(C)CC(O)COc1cccc2ccccc12 (stereo unspecified),Potency,[1],inactive
O=C1OC(CN2CCOCC2)CN1/N=C/c1ccc([N+](=O)[O-])o1 (stereo unspecified),Potency,[1],inactive
COc1cc(C(=O)N2CCCCCCC2)cc(OC)c1OC,Potency,[1],inactive
CCN1CCCC(OC(=O)C(c2ccccc2)c2ccccc2)C1 (stereo unspecified),Potency,[1],inactive
CCCCCCCCCCCCCC[N+](C)(C)Cc1ccccc1,Potency,[1],inactive
CN(C)CCOC(c1ccc(Cl)cc1)c1ccccn1 (stereo unspecified),Potency,[1],inactive
C=CCN1CCc2nc(N)sc2CC1,Potency,[1],inactive
c1ccc(-c2nc[nH]c2-c2ccccc2)cc1,Potency,[1],inactive
Nc1nc(N)c(-c2ccccc2)s1,Potency,[1],inactive
CCc1nn(CCCN2CCN(c3cccc(Cl)c3)CC2)c(=O)n1CCOc1ccccc1,Potency,[1],inactive
COc1cc(C(=O)NCc2ccc(OCCN(C)C)cc2)cc(OC)c1OC,Potency,[1],inactive
CN(C)CCC[C@@]1(c2ccc(F)cc2)OCc2cc(C#N)ccc21,Potency,[1],inactive
O=C1C(=O)c2ccccc2C(O)=C1C1CCC(c2ccc(Cl)cc2)CC1 (stereo unspecified),Potency,[1],inactive
CCN(CC)CCOc1ccccc1C(=O)CCc1ccccc1,Potency,[1],inactive
Cc1ccc(S(=O)(=O)NC(=O)NC2CCCC2)cc1,Potency,[1],inactive
CCCCNc1ccc(C(=O)OCCOCCOCCOCCOCCOCCOCCOCCOCCOC)cc1,Potency,[1],inactive
Cc1cc(C)cc(OCC2CNC(=O)O2)c1 (stereo unspecified),Potency,[1],inactive
CC(C)(C)NCC(O)COc1cccc2c1C[C@H](O)[C@H](O)C2 (stereo partly specified),Potency,[1],inactive
Oc1c(Cl)cc(Cl)c(Cl)c1Cc1c(O)c(Cl)cc(Cl)c1Cl,Potency,[2],15.8 µM (active)
C=C[C@H]1CN2CC[C@H]1C[C@H]2[C@H](O)c1ccnc2ccc(OC)cc12,Potency,[2],inactive
same,outcome,[3],inactive
CC[C@]12CCCN3CCc4c(n(c5ccccc45)C(=O)C1)[C@@H]32,outcome,[3],inactive
